Out of some 310,000 compounds screened, about 18,000 (5.8%) were called active. A call without a number means that no potency is given here. Another 22% or so got no clear call; they are omitted. The sample holds actives, similar compounds and a random draw of the others, so the mix is not that of the screen. Values without a mark were called inactive. Calls come from the whole dose curve; as a rule, active = well fitted inhibition curve with a large enough effect; inconclusive = small, poorly fitted or top-dose-only effect, or another doubt; inactive = no such curve, though single readings can be large or run the other way.
Assay: Primary qHTS for delayed death inhibitors of the malarial parasite plastid, 48 hour incubation
Details: P. falciparum luciferase growth in erythrocytes; series mostly up to 28.7 µM
Outline: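 Compounds are pin-transferred into medium, infected erythrocytes (2% hematocrit, 0.1% parasitemia final) are added, and plates sit one parasite generation at 37 C in 5% CO2. Detection reagent is then added and luminescence measured.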
Potency is the fitted concentration of half-maximal effect.

Row | SMILES | activity change, negative = inhibition | Potency
1 | COc1ccc(C(=O)N2CCN(c3ncccn3)CC2)cc1S(=O)(=O)N1CCOCC1 | – | inactive
2 | COc1cc(/C=N/NC(=O)c2ccccc2)ccc1OS(=O)(=O)c1ccccc1 | – | 10.4 µM (active)
3 | CCCCn1c(N)c(N(CC(C)C)C(=O)c2cnc(C)cn2)c(=O)[nH]c1=O | – | inactive
4 | COc1ccc(CCN(C)C(=O)C23CC4CC(CC(Cl)(C4)C2)C3)cc1OC | – | inactive
5 | COc1cccc(N2CCN(c3ccc4nnc(CCC(=O)N5CCN(C)CC5)n4n3)CC2)c1 | – | inactive
6 | COc1ccc(S(=O)(=O)NCC(=O)NC2CC2)cc1OC | – | inactive
7 | CCc1cccc(NC(=S)N(CCN(C)C)C2CCN(C(C)C)CC2)c1 | -29.2% [at 0.00184 µM] | –
8 | COc1ccc(C(=O)c2c(C)c(CCC#N)n3ccccc23)c(OC)c1 | – | inactive
9 | CCOC(=O)N1CCN(C(=O)CSc2nc(=O)n3cccc(C)c3n2)CC1 | – | inactive
10 | CCN1CCN(C(=O)N(Cc2ccc(Cl)cc2)S(=O)(=O)c2ccc(C)cc2)CC1 | – | inactive
11 | Cc1[nH]c2ccccc2c1CCN(Cc1cccs1)C(=S)NC(C)(C)C | – | inactive
12 | COc1cccc(NC(=O)CN(C)C(=O)CSCc2nc3scc(-c4cccs4)c3c(=O)[nH]2)c1 | – | inactive
13 | CS(=O)(=O)c1ccc(C(=O)OCC(=O)NNC(=O)COc2ccc(Cl)cc2)cc1 | – | inactive
14 | COc1ccc(NC(=O)N2CCCC2C(=O)NCc2ccccc2Cl)cc1 (stereo not given) | – | inactive
15 | CC12CCC(C(=O)N3CCN(c4ncccn4)CC3)(c3nc4ccccc4nc31)C2(C)C (stereo not given) | – | 11.7 µM (active)
16 | NC(=O)CCN1CCN(S(=O)(=O)/C=C/c2ccccc2)CC1 | – | inactive
17 | COC(=O)c1cc(S(=O)(=O)Nc2ccc(C)c(F)c2)c[nH]1 | – | inactive
18 | CCOC(=O)c1sc(NC(=O)CSc2nc3c(c(=O)n2-c2ccccc2)SCC3)c(C(=O)OCC)c1C | – | 1.65 µM (active)
19 | CCCOc1ccc(C(=O)NCCc2ccccc2)cc1 | – | inactive
20 | CC(C)N(C(=O)Cn1cc(S(=O)(=O)CC(=O)N2CCOCC2)c2ccccc21)C(C)C | – | inactive
21 | COC(=O)C1=C(Nc2ccc(OC)cc2)C=C(C)C(C(=O)OC)C1c1ccc(C)cc1 (stereo not given) | – | 10.4 µM (active)
22 | CCc1ccc(NC(=O)CS(=O)CC(=O)N2CCN(c3ccccc3F)CC2)cc1 (stereo not given) | – | inactive
23 | COc1ccc(Cl)cc1NS(=O)(=O)c1cccc(C(=O)NCC2CCCO2)c1 (stereo not given) | – | inactive
24 | CCOC(=O)c1sc(N)c(C#N)c1COC(=O)C1=COCCO1 | – | inactive
25 | CC1CN(C(=S)Nc2ccc(Br)cc2Cl)CC(C)O1 (stereo not given) | – | inactive
26 | COc1ccc(C(CC(=O)N2CCN(c3ccccc3)CC2)c2c(O)cc(OC)cc2OC)cc1 (stereo not given) | – | 10.4 µM (active)
27 | CC1(c2ccc(Cl)cc2Cl)NC(=O)N(CC(=O)Nc2cccnc2Cl)C1=O (stereo not given) | – | inactive

Row | SMILES | activity change, negative = inhibition | Potency
28 | COc1ccc2oc(=O)c(C(=O)N3CCN(c4ccccc4F)CC3)cc2c1 | – | inactive
29 | Nc1nc(SCc2cccc(Br)c2)n[nH]1 | – | inactive
30 | COc1ccccc1N(C)S(=O)(=O)c1ccc(Cl)c(C(=O)Nc2ccncc2)c1 | – | 8.28 µM (active)
31 | Cc1ccc(N(C(=O)CNC(=O)c2ccco2)C(C(=O)NC2CCCC2)c2ccncc2)cc1 (stereo not given) | – | inactive
32 | Cn1c(=O)n(C)c2cc(S(=O)(=O)Nc3ccc(F)cc3)ccc21 | – | inactive
33 | O=C(Nc1ccc(Br)cc1)c1cc(S(=O)(=O)Nc2ccccn2)ccc1Cl | – | inactive
34 | CCc1nc2cccnc2n1-c1ccc(C(=O)O)cc1 | – | inactive
35 | COC(=O)c1ccc(-c2c(-c3ccccc3)ncc3cc(OC)c(OC)cc23)cc1 | – | inactive
36 | CCOC(=O)C1=C(CNC2CCCCC2)NC(=O)NC1c1cc(C)ccc1C (stereo not given) | – | 10.4 µM (active)
37 | O=C(Nc1ccccc1)N1CCN(C(=O)Nc2ccccc2)CC1 | – | inactive
38 | O=C(NCCN1CCOCC1)c1ccc2c(c1)ncn2C1CCCC1 | – | inactive
39 | COC(=O)c1ccc(Cc2ccccc2)o1 | – | inactive
40 | NC(=O)c1ccsc1NC(=O)COC(=O)Cc1n[nH]c(=O)c2ccccc12 | – | inactive
41 | N#Cc1c2c(c(N3CCN(CCO)CC3)n3c1nc1ccccc13)CCCC2 | – | 0.828 µM (active)
42 | Cc1ccc(/C=N/NC(=O)CN2CCN(Cc3ccccc3)CC2)s1 | – | inactive
43 | COCCCNC(=O)Cc1ccc(-n2c(C)nc3cccnc32)cc1 | – | inactive
44 | Cc1cc(=O)oc2c1ccc1ccccc12 | – | inactive
45 | CC(NC(=O)COc1cccnc1[N+](=O)[O-])c1ccc(Cl)cc1Cl (stereo not given) | – | inactive
46 | COc1ccc(Cl)cc1NC(=O)C(C)N1CCc2ccccc21 (stereo not given) | – | 6.57 µM (active)
47 | Cc1cc(Cl)ccc1C(=O)C1CCCN(C(=O)c2nonc2C)C1 (stereo not given) | – | inactive
48 | CCS(=O)(=O)N1CCN(C(=O)c2cccs2)CC1 | – | inactive
49 | O=C(Nc1cccc(OCC(=O)N2CCOCC2)c1)C1CCCCC1 | – | inactive
50 | c1ccc(Cc2cc[n+](Cc3ccccc3)cc2)cc1 | – | 1.17 µM (active)
51 | N#Cc1ccc(CN2CCN(CC(=O)Nc3ccccc3C(=O)NC3CC3)CC2)cc1 | – | inactive
52 | Cc1ccc(F)cc1S(=O)(=O)Nc1cccc(C(=O)N2CCCC(C(N)=O)C2)c1 (stereo not given) | – | inactive
53 | Cc1cccnc1NC(=O)c1cccc(S(=O)(=O)N2CCN(c3ccc(F)cc3)CC2)c1 | – | inactive
54 | CCc1ccccc1S(=O)(=O)Cc1ccc(C(=O)NCCc2ccccc2)o1 | – | inactive

Row | SMILES | activity change, negative = inhibition | Potency
55 | O=C(COc1ccc(Cl)cc1)Nc1ccc2oc(=O)ccc2c1 | – | inactive
56 | Cc1cccc(C(=O)NCC(=O)OCC(=O)N2CC3(C)CC2CC(C)(C)C3)c1 (stereo not given) | – | inactive
57 | CCc1ccccc1NC(=O)c1ccc2snnc2c1 | – | inactive
58 | O=C(Nc1ccncc1)c1cc(-c2ccccn2)nc2ccc(Br)cc12 | – | inactive
59 | CCOC(=O)c1c(C)nc(-c2ccccc2)nc1NC(=O)C(C)C | – | inactive
60 | Cc1ccc(Cn2c(=N)c(S(=O)(=O)c3ccc(C)cc3)cc3c(=O)n4ccccc4nc32)cc1 | – | inactive
61 | Cc1cccc(C(=O)Nc2ccc(Oc3cnccn3)cc2)c1 | – | inactive
62 | COc1ccc(/C=C2\SC(=O)N(CCC(=O)NC3CCS(=O)(=O)C3)C2=O)cc1 (stereo not given) | – | inactive
63 | COc1ccc(OC)c(C2C3=C(N=c4s/c(=C\c5cccc(O)c5)c(=O)n42)c2ccccc2CC3)c1 (stereo not given) | – | 5.86 µM (active)
64 | COc1ccc2ccccc2c1/C=N/NC(=O)c1cc(C)[nH]n1 | – | inactive
65 | O=C(c1cn(-c2ccccc2)nc1-c1cccnc1)N1CCN(S(=O)(=O)c2ccccc2F)CC1 | – | 11.7 µM (active)
66 | CC(C)c1nnc(NC(=O)CCC(=O)N2CCN(c3cccc(Cl)c3)CC2)s1 | – | inactive
67 | CCN1CCN(CCNC(=O)c2ccc(/C=C3/Sc4ccccc4N(Cc4cccc(C)c4)C3=O)cc2)CC1 | – | 11.7 µM (active)
68 | COc1ccc2oc(=N)c(C(=O)Nc3ccc(Br)cc3)cc2c1 | – | inactive
69 | O=c1onc(-c2c(F)cccc2F)n1-c1ccccc1Cl | 4.36% [at 0.00184 µM] | –
70 | Cc1ccc(-n2ncc(C(=O)NC3CC3)c2C2CCN(C(=O)OC(C)(C)C)CC2)c(C)c1 | – | 10.4 µM (active)
71 | CC1(C)CC(=O)c2ccc(O)cc2O1 | – | inactive
72 | O=C(CSc1ncccn1)N1CCCC1 | – | inactive
73 | Cc1ccc(-c2cn(S(=O)(=O)c3cccc([N+](=O)[O-])c3)nc2N)cc1 | – | 3.29 µM (active)
74 | Cc1ccc2nc(NC3=NCN(CCc4ccccc4)CN3)nc(C)c2c1 | – | inactive
75 | Cc1ccc2c(C)c(C(=O)N(C)Cc3ccncn3)oc2c1C | – | inactive
76 | Cc1ccccc1CCNC(=O)C1CCC(=O)N(Cc2ccc(Cl)cc2)C1 (stereo not given) | – | inactive
77 | Cc1c(NC(=O)CSCc2ccccc2)cccc1C(=O)O | – | inactive
78 | COc1ccc(CNC(=O)C(=O)NCC2OCCN2C(=O)c2ccc(OC)cc2)cc1 (stereo not given) | – | inactive
79 | Cc1cnc(NC(=O)c2ccc(Cl)nc2)s1 | – | inactive
80 | O=S(=O)(NC1CC1)c1ccc(Cl)cc1 | – | inactive
81 | CCOc1ccc(C(=O)NCC(=O)N2CCN(c3ccc(C(F)(F)F)cn3)CC2)cc1 | – | inactive

Row | SMILES | activity change, negative = inhibition | Potency
82 | COc1ccc(OCC(=O)OCC(=O)Nc2ccc(S(=O)(=O)N3CCCCC3)cc2)cc1 | – | inactive
83 | CC(Cc1ccccc1)NCCC(c1ccccc1)c1ccccc1 (stereo not given) | – | 10.4 µM (active)
84 | CCC(C)NC(=O)CSC1=Nc2ccccc2C2=NC(CCC(=O)NCc3ccco3)C(=O)N12 (stereo not given) | – | inactive
85 | COCCCn1c(Cc2csc(Nc3cccc(Cl)c3)n2)nnc1SCC(=O)OC1CCCCC1 | – | 8.28 µM (active)
86 | CCOC(=O)Cc1csc(NC(=O)CSc2nc(C)cc(=O)[nH]2)n1 | – | inactive
87 | N#Cc1cc([N+](=O)[O-])ccc1NCC1CCCO1 (stereo not given) | – | inactive
88 | CCOC(=O)c1cc(=O)c2ccc(OCc3ccccc3)cc2o1 | – | inactive
89 | CC(=O)Nc1ccc(N2C(=O)CC(Sc3nccc(C)n3)C2=O)cc1 (stereo not given) | – | inactive
90 | Cc1c(NC(=O)C(C)Oc2cccc(Cl)c2)c(=O)n(-c2ccccc2)n1C (stereo not given) | – | inactive
91 | Cc1ccc(-c2csc(NC(=O)c3cccs3)n2)cc1 | – | inactive
92 | C#CC(C)(C)NC(=O)c1cnc(-c2ccccc2)nc1-c1ccccc1 | – | inactive
93 | Nc1ccn(C2CC(O)C(CO)O2)c(=O)n1 (stereo not given) | – | inactive
94 | CN(C)S(=O)(=O)c1cccc(C(=O)OCC(=O)N2CCCC2=O)c1 | – | inactive
95 | CCc1cccc(CC)c1NC(=S)NCc1ccc2[nH]c(C)cc2c1 | – | 4.65 µM (active)
96 | O=C(NCCc1ccccc1Cl)C1CCC(=O)N(CCCc2ccccc2)C1 (stereo not given) | – | inactive
97 | O=C(NCc1ccco1)c1ccc([N+](=O)[O-])cc1Cl | – | inactive
98 | CCn1c(SCC(=O)NCC2CCCO2)nc2ccccc21 (stereo not given) | – | inactive
99 | c1ccc(C2CNCc3c2ccc2ccccc32)cc1 (stereo not given) | – | 10.4 µM (active)
100 | COc1ccc(C(=O)Nc2ccc(NC(=O)C(C)C)nc2)cc1 | – | inactive
101 | Cc1ccc(C(=O)NNC(=O)C(C)Oc2ccc3ccccc3c2)o1 (stereo not given) | – | inactive
102 | COc1ccc(OC)c(-c2csc(NC(=O)COC(=O)C3CC3)n2)c1 | – | inactive
103 | O=S(=O)(/C=C/c1ccccc1)N1CCNCC1 | – | inactive
104 | O=S(=O)(O)Oc1c[nH]c2ccccc12 | – | 7.38 µM (active)
105 | COc1cccc(CN(C)CC(O)COC(c2ccccc2)c2ccccc2C)c1 (stereo not given) | – | 8.28 µM (active)

Source: PubChem BioAssay AID504832 (National Center for Advancing Translational Sciences (NCATS), 2011)
